# Compound activity from PubChem BioAssay.
# In the library only some 3.4% were active in any assay of this set; here they are far more common.
# PP5 primary: PP5 phosphatase inhibitors, primary screen, biochemical, fluorescence. Serine/threonine-protein phosphatase 5 (Homo sapiens), P53041. purified PP5c, OMFP substrate fluorescence. inhibition, % at 6.7 µM. 0.18% of 320,000 active;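 active means inhibition above the campaign's mean inhibition across all tested compounds plus 3 SD, cut at about 9.5% in these data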;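 further: 0% = DMSO only and 100% = 100 µM cantharidin control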
# PAFAH1B3 inh: PAFAH1B3 enzyme inhibitors, primary screen, biochemical, fluorescence polarization, human; 0.28% of 340,000 active; Platelet-activating factor acetylhydrolase IB subunit alpha1 (Homo sapiens), Q15102; inhibition, % at 3.39 µM; recombinant PAFAH1B3, FP-rhodamine probe; AID 492972, 2010;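 active means inhibition above the screen-wide average of all tested compounds plus 3 SD, cut at about 25% in these data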;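 further: 0% = enzyme with DMSO only and 100% = wells lacking PAFAH1B3 protein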
# Target sequence (Q15102 whole entry, looked up): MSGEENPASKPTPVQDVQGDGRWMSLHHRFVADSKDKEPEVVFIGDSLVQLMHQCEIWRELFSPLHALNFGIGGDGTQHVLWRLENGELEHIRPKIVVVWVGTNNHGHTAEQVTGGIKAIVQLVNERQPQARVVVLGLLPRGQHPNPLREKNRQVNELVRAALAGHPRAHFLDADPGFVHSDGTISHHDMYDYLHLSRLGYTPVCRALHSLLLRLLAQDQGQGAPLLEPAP
# PAFAH2 inh: PAFAH2 enzyme inhibitors, primary screen, biochemical, fluorescence polarization, human | Platelet-activating factor acetylhydrolase 2, cytoplasmic (Homo sapiens), Q99487 | recombinant PAFAH2, FP-rhodamine activity probe | inhibition, % at 3.39 µM | 0.99% of 340,000 active | AID 492956, 2010;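 active means inhibition above the mean over all tested compounds plus 3 SD, cut at about 30% in these data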;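 further: inhibitors block probe labeling of enzyme so polarization drops; 0% = enzyme with DMSO and 100% = wells lacking PAFAH2 protein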
# pPAFAH FP inh: pPAFAH enzyme inhibitors, primary screen, biochemical, fluorescence polarization, human; recombinant pPAFAH, FP-rhodamine probe fluorescence polarization; 1.5% of 330,000 active; inhibition, % at 3.39 µM;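 active means inhibition above the mean inhibition across the screen plus 3 SD, cut at about 25% in these data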;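 further: inhibitors block binding of the rhodamine activity-based probe so polarization drops; 0% = enzyme with DMSO and 100% = wells lacking pPAFAH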
# PAFAH1B2 inh: PAFAH1B2 enzyme inhibitors, primary screen, biochemical, fluorescence polarization, human; recombinant PAFAH1B2, FP-rhodamine activity probe; 1.2% of 340,000 active; Platelet-activating factor acetylhydrolase IB subunit alpha2 (Homo sapiens), P68402; inhibition, % at 3.39 µM;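 active means inhibition above the mean of all tested compounds plus 3 SD, cut at about 24% in these data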;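 further: 0% = enzyme with DMSO and 100% = wells lacking PAFAH1B2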
# Target sequence (P68402 whole entry, looked up): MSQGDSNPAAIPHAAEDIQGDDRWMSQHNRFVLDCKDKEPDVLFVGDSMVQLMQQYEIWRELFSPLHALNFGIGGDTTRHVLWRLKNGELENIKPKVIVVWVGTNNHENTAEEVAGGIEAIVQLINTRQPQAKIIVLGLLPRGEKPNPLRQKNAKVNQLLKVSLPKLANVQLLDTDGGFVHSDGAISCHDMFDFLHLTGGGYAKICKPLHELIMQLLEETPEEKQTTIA
# PP1 inh: PP1-alpha phosphatase inhibitors, primary screen, counter-screen for PP5 inhibitor project, biochemical, fluorescence, OMFP substrate, single point; Serine/threonine-protein phosphatase PP1-alpha catalytic subunit (Homo sapiens), P62136; purified PP1alpha; inhibition, % at 6.7 µM; 0.9% of 320,000 active; AID 2235, 2010;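 active means inhibition above the mean inhibition of all tested compounds plus 3 SD, computed separately for each screening campaign, cut at about 15% in these data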
# * hit, by the source's call; x = no result given; ! = not confirmed by another sample.
SMILES,PP5 primary,PAFAH1B3 inh,PAFAH2 inh,pPAFAH FP inh,PAFAH1B2 inh,PP1 inh
CCOC(=O)c1c(NC(=O)Cn2cnc3scc(-c4ccc(C)cc4)c3c2=O)sc(C)c1C,0.9,-13.5,-5.4,-1.3,0.7,16.2*
O=C(c1ccco1)N1CCN(C(=O)C23CC4CC(CC(C4)C2)C3)CC1,0.4,-7.3,4.0,-3.2,9.6,-1.6
C#CCOCCOCCOCCNc1nc(N2CCN(C(=O)[C@H]([C@@H](C)CC)n3cc([C@@H](N)Cc4ccc(O)cc4)nn3)CC2)nc(N2CCN(C(=O)[C@H](Cc3cc4ccccc4[nH]3)n3cc([C@@H](N)C(C)CC)nn3)CC2)n1 (some centres not stated),3.0,x,x,1.7,x,11.1
COc1ccc(Nc2nc(N)nc(CSC(=S)N3CCOCC3)n2)cc1,0.5,-5.4,-1.9,4.2,-1.3,-3.8
COc1ccc(C2CC(c3ccccc3C(F)(F)F)=NN2c2ccc(S(N)(=O)=O)cc2)cc1 (configuration not stated),x,5.4,6.0,26.4*,2.0,x
Cc1sc(-n2c(C)cc(/C=C3\SC(=S)NC3=O)c2C)c(C#N)c1C,0.5,9.8,15.0,31.1*,0.5,12.1
CC(C)(C)c1ccc(OCCCCCCN2CCNCC2)cc1,-1.1,1.4,3.1,-4.5,1.1,-0.6
C/C(=N\NC(=O)c1ccc(Br)cc1)C1C(=O)c2ccccc2C1=O,1.6,29.3*,16.3,25.2*,14.6,3.1
O=C(O[C@@H]1OC2COC(=O)c3cc(O)c(O)c(O)c3-c3c(cc(O)c(O)c3O)C(=O)O[C@@H]([C@H]1O)[C@@H]2O)c1cc(O)c(O)c(O)c1,2.5,37.3*,59.0*,74.7*,26.4*,7.3
O=C(NC1CCCc2ccccc21)c1cccc(S(=O)(=O)N2CCN(c3ccccc3)CC2)c1 (configuration not stated),4.6,-1.9,-14.3,-9.8,-4.0,15.4*
CCC1(CC)NC(=O)N(CC(=O)Nc2sc3c(c2C(N)=O)CCC3)C1=O,-0.1,3.2,16.1,28.0*,2.5,10.7
O=S1(=O)CCOC[C@H](Cc2ccccc2)N1Cc1cccc(F)c1,0.0,3.3,3.3,3.3,5.1,-2.3
CCOc1ccc(OCCC(=O)OCC(=O)NC2CCCC2)cc1,4.7,7.5,-3.7,29.9*,3.2,3.1
CCn1cc(C(=O)O)c(=O)c2cc(F)c(N3CCN(C(=S)NC(=O)c4c(OC)cccc4OC)CC3)cc21,1.7,-1.1,4.2,1.1,2.8,12.6
COc1ccccc1N1CCN(C(=O)c2cccc(C(=O)N3CCN(c4ccccc4OC)CC3)c2)CC1,-1.2,5.3,-4.3,2.7,1.0,-5.0
Cc1cc(C)cc(OCC(=O)OCC(=O)NC2CC2)c1,x,11.6,1.5,27.4*,-2.6,x
CC(=O)C1=C(O)C(=O)N(Cc2ccccc2)C1c1ccc(Cl)cc1 (configuration not stated),-0.3,2.9,7.5,-3.4,29.0*,5.4
O=c1ccn(C2CCCO2)c(=O)[nH]1 (configuration not stated),x,11.8,-3.8,x,6.0,x
CC1CCCCC1NC(=O)COC(=O)c1c2c(nc3ccccc13)/C(=C/c1ccco1)CC2 (configuration not stated),2.1,13.1,26.8,31.5*,6.1,11.7
O=[N+]([O-])c1cc(Cc2ccccc2)cc(C=Nc2ccc(N3CCOCC3)cc2)c1O,0.8,7.6,4.9,34.1*,25.1*,9.0
COc1ccc2sc(-c3ccc(SC)cc3)c(/C=C/c3ccc(OC)c(OC)c3)c2c1,x,8.6,-5.6,3.0,4.8,x
COc1ccccc1N1CCN(C(=O)c2ccc3c(c2)NC(=O)C(CSCc2ccccc2C)N3)CC1 (configuration not stated),0.1,x,x,24.6*,x,23.0*
COc1cccc(CC(=O)n2nc(N)c3cc4ccc(OC)cc4nc32)c1,1.7,-7.4,-5.9,-2.9,4.1,1.0
Cc1ccc(CCNC(=O)C2CCCN(S(=O)(=O)c3c(C)noc3C)C2)cc1 (configuration not stated),0.7,4.2,6.4,7.9,27.3*,-0.6
CCN(CC(=O)Nc1c(F)cccc1F)C(=O)COc1ccc2c(c1)CCC2,-0.2,0.4,-4.6,0.8,4.9,-3.3
SMILES,PP5 primary,PAFAH1B3 inh,PAFAH2 inh,pPAFAH FP inh,PAFAH1B2 inh,PP1 inh
CCCCn1c(NC(=O)c2ccc(F)cc2)c(C#N)c2nc3ccccc3nc21,14.5*,x,x,9.1,x,5.1
Cc1nc(C(=O)N2CCC(n3nccc3NC(=O)Nc3ccccc3Cl)CC2)cs1,1.8,5.0,-7.6,1.9,2.3,-8.4
COc1ccc(S(=O)(=O)/N=C2\C=C(Nc3ccc(O)cc3)C(=O)c3ccccc32)cc1,7.2,70.4*,43.2*,25.7*,24.8*,2.9
CC(C)OCCCNC(=O)c1cccc2c1C(=O)c1ccc(Cl)cc1S2(=O)=O,-0.3,8.3,1.8,1.6,5.7,-4.2
S=c1[nH]nc(-c2cc(-c3ccco3)[nH]n2)n1-c1ccccc1Cl,2.2,16.8,19.1,29.2*,8.8,9.5
Cc1nnc(-c2cccc(Br)c2)c2cn(-c3ccc(Br)cc3)nc12,3.5,2.3,-18.1,3.4,-0.6,12.7
Cc1cccc(NC(=O)CN2C(=O)S/C(=C\c3ccc(O)c([N+](=O)[O-])c3)C2=O)c1,3.1,26.3*,26.6,29.4*,6.6,-9.2
CCCCCCSc1ccc(-c2nc3ccc(C)cn3c2NCc2ccccc2)cc1OC,3.0,15.4,6.4,26.0*,3.4,12.7
O=C(N/N=C/c1ccc(O)cc1O)NC12CC3CC(CC(C3)C1)C2,2.1,14.9,4.0,2.5,20.9,2.2
Cc1[nH]c(=O)[nH]c(=O)c1S(=O)(=O)Nc1ccc(F)cc1Cl,x,7.3,6.9,x,10.2,x
CCN(CC)c1ccc(/C=C2\C(=O)c3ccc(C(=O)O)cc3C2=O)cc1,-1.9,-19.9,20.3,27.9*,1.3,-7.4
CC(=O)OC(C)[C@H]1CC[C@H]2[C@@H]3CC[C@H]4C[C@@H](OC(C)=O)CC[C@]4(C)C3=CC[C@]12C (some centres not stated),1.8,3.9,3.0,6.6,2.2,-0.4
O=C(COC(=O)c1ccccc1O)NCCCc1ccccc1,0.4,12.3,-1.8,2.0,1.7,-0.9
C=CCn1c(SC2CCOC2=O)nc2sc(CC)cc2c1=O (configuration not stated),1.9,4.3,10.0,27.4*,-3.6,-1.3
Cc1cc(NC(=O)Nc2ccc(OCc3ccccc3)cc2)n(C)n1,1.3,2.5,7.0,1.6,8.7,2.7
CC1Cc2ccccc2N1S(=O)(=O)c1cccc(C(=O)OCC(=O)NC2CCS(=O)(=O)C2)c1 (configuration not stated),-0.4,-3.7,17.1,10.9,26.5*,-3.3
CC1Cc2cc(/C(O)=C3/C(=O)C(=O)N(CCCn4ccnc4)C3c3ccncc3)ccc2O1 (configuration not stated),3.2,-3.2,-3.4,2.5,-1.4,-1.6
NC(=O)c1c(NC(=O)CSc2nnc(-c3ccco3)n2-c2ccccc2)sc2c1CCC2,-0.1,-5.8,11.0,32.5*,-3.4,12.4
CC(NCCS(=O)(=O)c1ccc(Cl)cc1)c1cccc(Cl)c1 (configuration not stated),-0.5,13.4,6.8,6.4,24.2*,2.3
